HT1080 IDH1KD tx: qHTS for induction of synthetic lethality in tumor cells producing 2HG: qHTS for the HT-1080-IDH1KD cell line | AID 686971, 2013 | 2% of 360,000 active | HT-1080 IDH1 knockdown viability, ATP luminescence, 48 h | Potency, µM (series often up to 46.1 µM), without a hit: at the highest dose activity, negative = toxicity, usual class: cytotoxic;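 also: potency is read from the fitted curve at half-maximal effect; 0% = DMSO wells and -100% = cell-free medium wells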
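IDH1KD HT-1080 cells, 750/well, RPMI + 5% FBS; compound pinned after 2 h settling; 48 h, 37 °C; CellTiter-Glo luminescence; % activity normalised to DMSO and no-cell wells; curves fitted, classed by r2 and efficacy.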
DT40 TDP1 CPT: qHTS for Inhibitors of human tyrosyl-DNA phosphodiesterase 1 (TDP1): qHTS in cells in presence of CPT; Potency, µM (doses to about 46.2 µM), without a hit: top-dose activity change, negative = growth inhibition, actives largely listed as inhibitors; 12% of 420,000 active; chicken DT40 Tdp1-/-;hTDP1 cells + 20 nM CPT, ATP luminescence, 48 h; also: potency is read from the fitted curve at half-maximal effect; nearly all actives have a fitted effect of over 55% in size
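Chicken DT40 Tdp1-/- cells stably complemented with human TDP1 were seeded at 400 cells/well in medium containing 20 nM camptothecin, exposed to pin-transferred compounds, and grown at 37 °C for at least 48 hr. Viability was read as ATP luminescence.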
DT40 TDP1 no CPT: qHTS for Inhibitors of human tyrosyl-DNA phosphodiesterase 1 (TDP1): qHTS in cells in absence of CPT; DT40 Tdp1-/- hTDP1 cells, no CPT, ATP luminescence, 48 h; Potency, µM (doses to about 46.2 µM), without a hit: top-dose activity change, negative = growth inhibition, hits mostly inhibitors; 15% of 420,000 active; AID 686978, 2013; also: potency is read from the fitted curve at half-maximal effect; nearly all actives have a fitted effect of over 55% in size
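Growth of hTDP1-complemented DT40 Tdp1-knockout cells is measured by ATP luminescence after at least 48 hr compound exposure at 37 °C, with DMSO substituting for the 20 nM CPT used in the parallel screen.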
IL1B secr inh: qHTS for Inhibitors of Inflammasome Signaling: IL-1-beta AlphaLISA Primary Screen; activity change, % at 57.5 µM; THP-1 LPS/ATP IL-1B secretion, AlphaLISA, 16 h; active compounds read low; 4.7% of 360,000 active; AID 743279, 2014; in the data active = activity change below about -50%; inconclusive = mostly about -30% to -49%
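Secreted IL-1B measured by AlphaLISA bead assay after 16 h compound exposure of THP-1 cells; compounds (final up to 57.5 uM) added 1 h before LPS (250 ng/mL) and ATP (1.25 mM) stimulation; lower signal means less secretion.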
HT1080NT lethal: qHTS for induction of synthetic lethality in tumor cells producing 2HG: qHTS for the HT-1080-NT fibrosarcoma cell line | HT-1080-NT fibrosarcoma viability, CellTiter-Glo ATP luminescence, 48 h | Potency, µM (titrated, usually from 46.1 µM), for the others: at the top dose activity, negative = less viability, usual class: cytotoxic | 1.6% of 360,000 active;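 also: NT is the 2HG producing partner of a matched IDH1 knockdown line; potency is read from the fitted curve at half-maximal effect; 0% = DMSO-treated cells and -100% = media-only wells without cells; nearly all actives have a fitted effect of over 55% in size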
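Viability of the 2HG-overproducing fibrosarcoma line after 48 hours of compound exposure at 37 degrees C was determined by luminescence with CellTiter-Glo, and concentration-effect curves were then fitted and categorized.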
An asterisk follows results filed as active; ? = inconclusive; · = no result given. This is a sample that favours compounds with a hit; in the whole collection about 19% have one here. Unless noted, calls follow the shape of the dose curve; as a rule, active = well fitted curve in the direction sought with a large enough effect; inconclusive = small, poorly fitted or top-dose-only effect, or another doubt; inactive = no such curve, though single readings can be large; an effect the other way counts as inactive or inconclusive. Unless noted, % is scaled to controls: 0 for no effect and ±100 for the full control effect.

SMILES	HT1080 IDH1KD tx	DT40 TDP1 CPT	DT40 TDP1 no CPT	IL1B secr inh	HT1080NT lethal
O=C1OCCN1C(=O)[C@H]1[C@H](c2ccccc2)C(c2ccc(F)cc2)=NN1c1ccc(Br)cc1	-19%	?	?	-16	-7%
CCN1CCN(C(=O)c2ccc(CN(c3ccccc3)S(=O)(=O)c3ccccc3)cc2)CC1	7%	-20%	-54%	-1	7%
Nc1nc2ccc(Cl)cc2cc1C(=O)NCCc1ccc(Cl)cc1Cl	2%	?	?	49	1%
COc1cc(/C=C(/C#N)c2ccc(F)cc2)ccc1Oc1ccc([N+](=O)[O-])cn1	?	2.9µM*	3.7µM*	-54*	1%
O=C1c2ccccc2C(=O)N1CCc1csc(NNc2nc(CCN3C(=O)c4ccccc4C3=O)cs2)n1	0%	-21%	?	-18	6%
COc1cc(CNCc2cccs2)ccc1OCc1cccs1	?	-16%	?	-84*	9%
Cn1c2c(c(=O)n(C)c1=O)C(C(F)(F)F)(C(F)(F)F)N=C(c1ccccc1Cl)N2	-7%	23µM*	?	22	-17%
CC(C)n1c2ccccc2c2nnc(SCC(=O)Nc3ccccc3C(=O)O)nc21	4%	?	?	8	-24%
Cc1cc(C)nc(N2CCCC(C(=O)NCCC3=CCCCC3)C2)n1 (stereo unspecified)	-15%	1%	-14%	18	8%
COc1ccc(CC(N)c2csc(Nc3cnccn3)n2)cc1 (stereo unspecified)	-29%	?	?	-4	-13%
COc1cc(NC(=O)C2CC(c3cccc(OC)c3OC)=NO2)cc(OC)c1OC (stereo unspecified)	?	14µM*	16µM*	-18	?
CCOc1ccc(C(=O)NCc2ccco2)cc1	-8%	?	-27%	-4	-15%
COc1ccc(N2CCN(C(=O)COC(=O)c3cccc(S(=O)(=O)Nc4cccc(C)c4)c3)CC2)cc1	-4%	16µM*	?	25	-2%
CC(=O)NC1=C(Nc2ccc(N(C)C)cc2)C(=O)c2ccccc2C1=O	13µM*	13µM*	?	30	?
O=C(C1=C[C@@H](c2coc3ccccc3c2=O)C[C@@H](OCc2ccc(CO)cc2)O1)N1CCN(Cc2ccc3c(c2)OCO3)CC1	0%	21µM*	15µM*	?	1%
CCN1C(=O)[C@H]2[C@@H](c3ccc(C(F)(F)F)cc3)N[C@]3(CCCN(Cc4cccn4C)C3=O)[C@H]2C1=O	3%	?	?	-6	-13%
O=C(NCc1ccc(F)cc1)c1c(O)nc2ccccn2c1=O	·	?	21µM*	·	·
O=C(CC(=O)NCc1ccc(Cl)cc1)NCc1ccccc1	4%	0%	2%	12	-2%
O=c1c2ccccc2oc2cc(C#Cc3ccccn3)ccc12	15%	-2%	-1%	-5	23%
CC(=O)c1ccc(NC(=O)c2cccc(NC(=O)N3CCSc4ncccc43)c2)cc1	·	-2%	-25%	·	·
CC(C)c1cc(Cn2c3ccccc3c(=O)n2C(C)Cn2cc(-c3ccccc3)nn2)on1 (stereo unspecified)	-2%	11%	?	1	2%
CCN1CCN(CCNC(=O)CCc2c(C)c3c(C)nn(-c4ccccc4)c3n(C)c2=O)CC1	?	?	?	-61*	?
Cc1cc(C)c2nc(N3CCC(C(=O)NCCCN4CC(C)CC(C)C4)CC3)sc2c1 (stereo unspecified)	·	?	23µM*	-17	·
CC(C)(C)c1ccc(C(=O)C[n+]2ccccc2Cl)cc1	·	-23%	?	·	·
CCOc1cc(CNC(C)(C)CO)cc(Br)c1OCc1ccc(Cl)cc1Cl	10µM*	21µM*	21µM*	?	11µM*
SMILES	HT1080 IDH1KD tx	DT40 TDP1 CPT	DT40 TDP1 no CPT	IL1B secr inh	HT1080NT lethal
Cc1cc(C)c2oc(C(=O)Nc3c(C)n(C)n(-c4ccccc4)c3=O)cc(=O)c2c1	·	1%	-10%	·	·
Cc1ccccc1OCCCN1CCCC1	-1%	-9%	14%	-2	8%
COc1cccc(NC(=O)c2cc(-c3ccc(OC)cc3OC)nc3ccccc23)c1	-14%	?	?	20	0%
N#Cc1ccccc1OCC(=O)NC(=O)NCc1ccco1	13%	2%	-5%	0	13%
CC(C)c1ccc(NC(=O)COc2ccc(F)cc2C(=O)c2cnn(-c3ccccc3)c2)cc1	?	?	13µM*	26	-25%
COc1ccc(S(=O)(=O)N2CCN(c3ccccc3OC)CC2)cc1C(=O)N1CCCCC1	-5%	?	?	5	0%
CCOc1ccccc1Nc1nc2ccccc2n2cnnc12	8%	7%	?	18	12%
CC(=O)Nc1cccc(-c2cc(C)c3cc4c(cc3n2)OCO4)c1	-14%	4%	?	-51*	-25%
COc1cc(NC(=O)c2cccs2)c(OC)cc1NC(=O)c1cccs1	9%	8%	-4%	3	9%
Cc1noc(C)c1C(=O)N1CCC[C@@]2(CCN(Cc3ccccc3)C2)C1	·	6%	-5%	·	·
CCc1ccc(C2=CC(c3cccc(Br)c3)n3nnnc3N2)cc1 (stereo unspecified)	·	18µM*	15µM*	·	·
CCOC(=O)c1cnc2c(ccc3ccccc32)c1NCCCN(C)C	21µM*	?	?	·	?
CCc1ccc(S(=O)(=O)Nc2ccc3c(c2)n(C)c(=O)c(=O)n3C)cc1	·	?	15µM*	·	·
Cc1ccc(CNS(=O)(=O)NCc2cccs2)cc1	-12%	-20%	?	-13	-2%
CCOC(=O)C1(CCc2ccccc2)CCN(C(=O)CN2CCOC2=O)CC1	14%	-6%	-12%	11	-3%
COc1cccc(-n2c(SCC(=O)N3CCCCC3)nc3c([nH]c4ccccc43)c2=O)c1	-2%	?	21µM*	14	6%
c1ccc(-c2ccc(N3CC4(CCNCC4)C3)cc2)cc1	·	4.1µM*	2.6µM*	·	·
Fc1ccccc1Cc1noc(CN2CCN(C/C=C/c3ccccc3)CC2)n1	-3%	18µM*	18µM*	-13	20%

Screens (PubChem BioAssay)
